Measurements as given in ChEMBL document CHEMBL4513216, “Probing the Open Global Health Chemical Diversity Library for Multistage-Active Starting Points for Next-Generation Antimalarials” (ACS Infect Dis, 2020).
Hit rate of the full screen: of about 69,000 compounds, about 8,600 (12%) showed an effect of 50% or more. The sample as a whole holds a higher share of strong results than the screen did.

system: Plasmodium berghei; test: Screen against P. berghei liver stage (PbLuc), transformed with Luciferase, at 10uM; type: functional, HepG2; conditions: tested at 10 uM

Row | SMILES | INHIBITION [%]
1 | CCCNC(=O)CN1CCC(NCc2csc(C(C)C)n2)CC1 | -16.8
2 | NC(=O)c1cccnc1N1C[C@H]2CC[C@@H](C1)N(Cc1ccccn1)C2=O | 43.8
3 | O=C1NCCCC1NC(=O)C1(c2cccc(Cl)c2)CCC1 (centres undefined) | -2.27
4 | CN1CCN(c2ccccc2NC(=O)NCCc2ccccc2)CC1 | 64.3
5 | CCCc1nc(CN(CC)Cc2ccc(S(C)(=O)=O)cc2)no1 | -21.9
6 | CN(C)C(=O)CN1CCCCC1c1nc(N)ncc1-c1cccc(F)c1 (centres undefined) | 39.8
7 | CN(c1nccc(-c2cnc3sccn3c2=O)n1)C1CCCCC1 | 18.9
8 | Cc1cc(C)n(CC2CN(Cc3ccc(C(N)=O)cc3)CCO2)n1 (centres undefined) | 46.1
9 | Cc1cnn(CCNCC(O)COc2cc(Cl)ccc2Cl)c1 (centres undefined) | 50.3
10 | CN(Cc1cnccn1)S(=O)(=O)N1CCCC1c1ccco1 (centres undefined) | 4.3
11 | COc1ccc2c(c1)CCCN2C(=O)CNCC1CN(C)CCO1 (centres undefined) | -39.2
12 | OCc1ccccc1CNCC1CNc2ccnn2C1 (centres undefined) | -17
13 | Cc1cc(C)n(C2CCN(c3ncnc4c3CCC4)C2)n1 (centres undefined) | 36.1
14 | COc1ccc(CNCC(O)c2cccc(O)c2)cc1Br (centres undefined) | 14.5
15 | O=C(c1ccc2nncn2c1)N1CCCC1c1noc(C2CC2)n1 (centres undefined) | 15.1
16 | CC(C)c1nn2c(-c3cnn(C)c3)nnc2s1 | -14.2
17 | Cc1cc(C)cc(N2CCN(Cc3cccnc3)CC2=O)c1 | 41.5
18 | Cc1cc(N(C)Cc2cc(C)on2)n2nc(C)c(C)c2n1 | -45.4
19 | Cc1nc(CN(C)C2CCCN(c3cccnn3)C2)oc1C (centres undefined) | -21.8
20 | CC(=O)c1cccc(CN2CCCC23CCN(c2ccccn2)CC3)c1 | 19.8
21 | CC(C)Cc1noc(CN2CCN(c3nccs3)CC2)n1 | -22.6
22 | CNc1nc2c(c(C(=O)N3CCCC3)n1)CN(C(=O)C1CCCC1)CC2 | 43.4
23 | Cc1c[nH]c(C2CCCN(Cc3cccc(C(=O)O)c3)C2)n1 (centres undefined) | 6.26
24 | CC(C)COc1cncc(N(C)C2CCN(c3ncccn3)CC2)n1 | 21.2
25 | CCN1CC2(CC1=O)CN(Cc1cnn(C)c1)CCN(C(=O)C(C)C)C2 (centres undefined) | 9.54
26 | c1ccc(CCNc2ncnc3c2CCN(Cc2c[nH]cn2)CC3)cc1 | 37.3

Row | SMILES | INHIBITION [%]
27 | CS(=O)(=O)NCc1nnc2n1CCN(Cc1ccc(F)cc1)C2 | 15.9
28 | c1csc(CN2CCn3c(Cn4cncn4)cnc3C2)c1 | 20.6
29 | CCC(CNC(=O)CCn1cncn1)N1CCc2ccccc2C1 (centres undefined) | -19.5
30 | CN(Cc1ccc2c(c1)OCCO2)c1ncc(S(N)(=O)=O)s1 | 54.4
31 | O=C(C1CCOc2ccccc2C1)N1Cc2cnn(CCO)c2C1 (centres undefined) | 27.6
32 | COCC(=O)N1C[C@@H](O)[C@H](N2CCN(c3ccccc3)CC2)C1 | 12.39
33 | CCc1cnc(CN(C)C(C)C(=O)N2CCc3ccccc3C2)s1 (centres undefined) | 62
34 | c1cc(-c2cnc(NC3CC3)nc2[C@@H]2CCCO2)ccn1 | 5.34
35 | O=C(NCC1CC1)C1CCC2(CCN(C(=O)c3ccncc3)CC2)O1 (centres undefined) | -6.05
36 | CN(CCc1ccccn1)C(=O)Nc1cccnc1N1CCCC1 | 44.7
37 | COc1cccc(CC(=O)N2CCC3(CC2)OCCCC3O)c1OC (centres undefined) | 69.7
38 | CCNC(=O)c1ncn2c1CN(C)S(=O)(=O)c1ccccc1-2 | -1.53
39 | O=C(NS(=O)(=O)c1ccc(F)cc1)C1CCOc2ccccc21 (centres undefined) | 48.5
40 | Cc1cc(C(F)(F)F)n2nc(C3CCCN(S(C)(=O)=O)C3)cc2n1 (centres undefined) | 26.475
41 | O=C1NCC2(CCCN(C(=O)CCn3cnc4ccccc43)CC2)O1 (centres undefined) | 35.8
42 | c1cc(OCc2ccc3c(c2)OCO3)ccc1CNC1CC1 | 73.4
43 | CCN1CC(C(=O)N2CCN(c3cnn(C)c(=O)c3)CC2)CCC1=O (centres undefined) | -22
44 | CCC(=O)NCC(=O)NC(C)c1sc(-c2ccccc2F)nc1C (centres undefined) | -2.94
45 | c1ccc2c(c1)CC(N1CCCC(NCc3ccc4nonc4c3)C1)C2 (centres undefined) | 50.1
46 | Cc1cnn(CCNCC(O)COc2ccc(Cl)cc2Cl)c1 (centres undefined) | 66.7
47 | Cc1cc2[nH]c(=O)oc2cc1S(=O)(=O)N1C[C@@H](N(C)C)[C@H](C(C)C)C1 | 26.5
48 | CCOC(=O)N1C[C@@H]2CC[C@H]1CN(Cc1ccccc1)C2 | 12.8
49 | Cn1ncc2c(N3CC(N4CCCCC4)C3)nc(-c3ccncc3)nc21 | 22.6
50 | c1cncc(CN2CCC3(COCCN(C4CCOCC4)C3)C2)c1 (centres undefined) | 17.5
51 | Cc1cc(-c2nn(C)c(Cl)c2CN2CC[C@H](CO)[C@@H](O)C2)no1 | 36.7
52 | CCC(c1ccc(F)cc1)S(=O)(=O)CCO (centres undefined) | 15.9

Row | SMILES | INHIBITION [%]
53 | Cc1nc(COC[C@H]2CC[C@H]3[C@H](CCN3c3ncccn3)O2)cs1 | 42.7
54 | Cc1cc(C(=O)N2CCc3nnc(N)cc3C2)c(C)n1-c1ccccc1 | 89.3
55 | c1ccc2c(OCCN3CCn4c(nnc4C4CC4)C3)cccc2c1 | 21.5
56 | Cc1csc(CNC(=O)NC(C)c2ccc3c(c2)OCCO3)n1 (centres undefined) | 44.9
57 | CS(=O)(=O)N1CCCC12CCCN(C(=O)c1ccncc1)C2 (centres undefined) | 10.7
58 | COCCN1CCCC(c2cncc(Oc3ccccc3OC)n2)C1 (centres undefined) | -5.71
59 | COCC(=O)NC1CC2(CCN(CC3CC3)CC2)Oc2ccccc21 (centres undefined) | -2.35
60 | O=C(c1cnccn1)N1CCN(Cc2cccnc2)c2ncccc2C1 | 11.5
61 | O=c1occ(CN2CCSCC2)c(O)c1CN1CCCC1 | 4.93
62 | Cc1nn(Cc2ccc(F)cc2)c2[nH]nc(N)c12 | 78.2
63 | COc1cc(CCC(=O)N2CCC(c3cncc(C)n3)CC2)on1 | 14.85
64 | Cc1ccc(NC(=O)CNC(C)CN2CCCCC2)c(F)c1 (centres undefined) | 63.8
65 | Cc1cc(C(=O)N(C)S(=O)(=O)C(C)C)ccc1F | 61.9
66 | CO[C@H]1CN(S(=O)(=O)c2ccccc2F)C[C@@]12CCCO2 | 3.48
67 | NCc1cn(CC2CCCN(C(=O)NCc3ccc(Cl)cc3)C2)nn1 (centres undefined) | 45.8
68 | CCNc1ncc(C(=O)N2CCOC(CCCc3ccccc3)C2)cn1 (centres undefined) | 42.1
69 | CNC(=O)NC(C)c1nc(-c2ccc(Br)cc2)no1 (centres undefined) | 47.8
70 | Cc1nc(C)c(C(=O)N2CCc3cc(F)ccc3C2C)o1 (centres undefined) | 52.6
71 | Cc1ccc(N2C[C@H](C(=O)NCC3CC3)[C@@H]3CCO[C@@H]3C2)nn1 | 42.7
72 | Cc1nc(C2CCN(C(=O)COC(C)C)CC2)cc(N2CCOCC2)n1 | 3.96
73 | CC(NC(=O)N(C)C1CC1)c1ccc(Oc2cccnc2)c(F)c1 (centres undefined) | 37.4
74 | COc1ccc(-c2nnc(SC(C)C(N)=O)[nH]2)c(OC)c1 (centres undefined) | 18.3
75 | Cc1nc(-c2ccc(S(=O)(=O)N3CCOCC3)cc2)co1 | 14.8
76 | Cc1nn(C)c(N(C)C)c1CNCc1ccccc1CO | 15.3
77 | Cc1nc(Cn2c3c(ccc2=O)CC(NC(C)C)CC3)cs1 (centres undefined) | 13.6
78 | O=C(C1CCCC1)N1CCC(c2ccnc(Nc3cnccn3)n2)C1 (centres undefined) | 22

Row | SMILES | INHIBITION [%]
79 | Cc1cnc(C)c(N2CC[C@H](N3CCOCC3)[C@H](CCCO)C2)n1 | -12.4
80 | CCN(Cc1cccc2c1OCO2)C(=O)Nc1ccncc1 | 46.5
81 | O=C(NCCN1CCCCCC1=O)c1ccn(-c2ccc(F)cc2)n1 | 13.3
82 | Cc1ccc(C(=O)NCC(C)Cn2cccn2)c(=O)[nH]1 (centres undefined) | 58.5
83 | CCCC1CCCN(Cc2csc(-c3cnn(C)c3)n2)CC1 (centres undefined) | 55.9
84 | Cc1ccnc(CC(C)N(C)c2cc(CCN)nc(C)n2)c1 (centres undefined) | 45.2
85 | CCC(=O)Nc1nnc(CCOc2ccccc2OC)s1 | -23.8
86 | CC(C)c1noc(C2CC(=O)N(CCN(C)C)C2)n1 (centres undefined) | 16.5
87 | CC(C)N1CC2(CCCN(Cc3noc(C4CCCC4)n3)C2)CCC1=O (centres undefined) | 50.5
88 | CCS(=O)(=O)N1CCc2ccc(NC(=O)Nc3ccccc3C)cc21 | 34.5
89 | CC1CN(C)CCN1C(=O)c1cnc2c(cnn2C2CCCC2)c1 (centres undefined) | 31.2
90 | Cn1c(SCC(O)COCc2ccccc2Cl)nnc1C1CC1 (centres undefined) | 36.6
91 | Cc1nc(CN2C(=O)CC[C@@H]3[C@H]2CCN3C(=O)NC2CC2)cs1 | 38.7
92 | CNC(=O)c1ccccc1NCc1ncnn1C | 20
93 | O=C1N(Cc2ccc(F)c(F)c2)CCCC1(O)CNCC1CCCCC1 (centres undefined) | 68.8
94 | Cc1cc(CNC(=O)CCCN2CCCCC2)n(C)n1 | 73.6
95 | Cc1nn(-c2ccccc2Cl)c(C)c1CCC(=O)O | 15.4
96 | COCCNC(=O)c1sc(Nc2ccc(Cl)cn2)nc1C | 67.9
97 | CCCOC(=O)NCCC1CN(c2cnn(C)c(=O)c2)CCO1 (centres undefined) | 45.3
98 | Cc1ncc(C(=O)NC2CCc3nccn3C2)c(C(C)C)n1 (centres undefined) | 11.6
99 | COc1ccc(-n2cnnc2SCC(C)(C)O)cn1 | 1.28
100 | CN1CCN(C(=O)[C@@H]2CC[C@@H]3[C@@H](CCN3c3ncccn3)O2)CC1 | 34.6
101 | Cc1nc(CN2CCOCC3(CCN(c4cccnc4)CC3)C2)cs1 | 14.4
102 | Clc1ccccc1OCCc1cc(C2CCNC2)n[nH]1 (centres undefined) | -57.4
103 | Cc1noc(C)c1C(=O)N1CCCN(C)c2ccc(Cl)cc21 | 19.7
104 | Cc1cc(C)c(CNC(=O)C2COc3ccccc3C2)c(=O)[nH]1 (centres undefined) | 32.9
